Screening data as filed in PubChem.
The full list was thinned out, with hits kept by preference.
PTHR1 ag = qHTS for PTHR1 Agonists: Primary Screen. Parathyroid hormone/parathyroid hormone-related peptide receptor (Homo sapiens), Q03431. HEK293 GP2 PTHR1 cells, GloSensor cAMP luminescence, 1 h. Potency, µM (titrated, usually from 115 µM), for the others: top-dose activation, actives largely listed as activators. hit rate 0.075% among 410,000; further: potency means the concentration at half of the fitted maximal effect; nearly all actives have a fitted effect of over 55% in size
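HEK-293-derived GP2 cells expressing PTHR1 and a GloSensor cAMP reporter, 3,000/well, plated overnight, given luciferin plus IBMX (each 0.5 mM as added) for 1 h at 37 °C, then compound for 1 h at 37 °C. Luminescence was read after 15 min at room temperature.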
TSHR antag = Antagonists of the Thyroid Stimulating Hormone Receptor: HTS campaign. Thyrotropin receptor (Homo sapiens), P16473. TSHR-expressing cells, TSH-stimulated cAMP HTRF, 2 h; hits give low values. activity change, negative = inhibition, % at 11.5 µM. hit rate 0.2% among 330,000. AID 504810, 2011;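 active means activity change below a set negative limit, meaning inhibition stronger than a set level, cut at about -70% in these data; inconclusive means activity change between two set negative limits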; further: on the % scale 0 is the no-effect control and ±100 the full control effect
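Cell-based HTRF cAMP assay; TSHR cells + compound, TSH EC80 (4nM final), 2 h, 37 deg C. Lysis with anti-cAMP cryptate and cAMP-d2, 30 min RT, read 665/620 nm.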
RXFP1 antagonist = qHTS Assay for Antagonists of the Relaxin Receptor RXFP1 | Relaxin receptor 1 (Homo sapiens), Q9HBX9 | hit rate 0.59% among 350,000 | activity change, negative = inhibition, % at 57.5 µM | HEK293-RXFP1, relaxin-stimulated cAMP HTRF, 30 min; hits give low values;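 active means activity change of -60% or lower, but not beyond a set lower limit; inconclusive means change between -60% and -40%, or beyond the set limit; inactive means change above -40%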; further: on the % scale 0 is the no-effect control and ±100 the full control effect
Target sequence (Q9HBX9 whole entry, looked up): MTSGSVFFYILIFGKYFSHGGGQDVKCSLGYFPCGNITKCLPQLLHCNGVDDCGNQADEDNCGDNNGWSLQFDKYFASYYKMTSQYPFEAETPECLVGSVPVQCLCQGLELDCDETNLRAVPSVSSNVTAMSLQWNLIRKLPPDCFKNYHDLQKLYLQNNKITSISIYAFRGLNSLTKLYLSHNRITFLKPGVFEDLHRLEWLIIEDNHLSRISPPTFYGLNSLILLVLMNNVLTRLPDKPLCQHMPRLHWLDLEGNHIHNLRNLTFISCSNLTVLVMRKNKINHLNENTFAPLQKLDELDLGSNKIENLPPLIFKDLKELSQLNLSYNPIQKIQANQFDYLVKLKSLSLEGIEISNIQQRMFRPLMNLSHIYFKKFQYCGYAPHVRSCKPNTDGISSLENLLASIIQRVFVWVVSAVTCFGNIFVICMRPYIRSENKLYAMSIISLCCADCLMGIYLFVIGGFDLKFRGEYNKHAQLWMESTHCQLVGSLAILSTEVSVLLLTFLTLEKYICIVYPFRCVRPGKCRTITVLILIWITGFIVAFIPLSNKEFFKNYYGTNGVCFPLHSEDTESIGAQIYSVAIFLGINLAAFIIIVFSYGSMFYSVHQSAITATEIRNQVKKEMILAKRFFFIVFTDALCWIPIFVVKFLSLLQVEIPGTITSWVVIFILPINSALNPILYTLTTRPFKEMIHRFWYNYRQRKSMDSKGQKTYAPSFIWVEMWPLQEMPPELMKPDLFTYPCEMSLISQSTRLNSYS
NPSR antag = qHTS Assay for Antagonists of the Neuropeptide S Receptor: cAMP Signal Transduction; hit rate 1% among 220,000; Potency, µM (highest dose often 38.3 µM), for the others: at the top dose activity change, negative = inhibition, most hits filed as inhibitors; AID 1461, 2008; CHO-NPSR cells, cAMP TR-FRET, antagonist mode; further: potency means the concentration at half of the fitted maximal effect; on the % scale 0 is the no-effect control and ±100 the full control effect; nearly all actives have a fitted effect of over 50% in size
RXFP1 ag = qHTS Assay for Agonists of the Relaxin Receptor RXFP1 | HEK293T-RXFP1 cAMP TR-FRET, 30 min; response scale: percent of porcine relaxin response, buffer zero | Potency, µM (titrated, usually from 57.5 µM), without a hit: top-dose activation, actives largely listed as activators | Relaxin receptor 1 (Homo sapiens), Q9HBX9 | hit rate 0.3% among 370,000; further: potency means the concentration at half of the fitted maximal effect; on the % scale 0 is the no-effect control and ±100 the full control effect; nearly all actives have a fitted effect of over 60% in size
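Agonist response is measured as cAMP accumulation in an RXFP1-transfected HEK293T line under PDE4 inhibition. Values are scaled between buffer-only and 29 nM porcine relaxin, and EC50s come from standard Hill equation fits.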
TCR act = Activators of T cell receptors: qHTS campaign; primary human leukocytes, anti-CD3, IL-2 HTRF, 48 h; 330,000 tested, under 10 active; Potency, µM (top dose mostly 9.22 µM), for the others: top-dose activation of IL-2 secretion, hits mostly activators; further: % of control where 0% means no effect
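IL-2 produced over 48 hr by a-CD3 bead-stimulated primary human leukocytes exposed to compounds was detected with a homogeneous time-resolved FRET immunoassay, 665nm acceptor signal after 320nm excitation.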
The depositor's hits bear a star; i = inactive; ? = inconclusive; . = not tested or not shown; ! = a repeat was not active; [ ] = remark or other dose. Unless noted, the call rests on the fitted dose curve; in most records, active means well fitted curve in the direction sought with a large enough effect; inconclusive means small, poorly fitted or top-dose-only effect, or another doubt; inactive means no such curve, though single readings can be large; an effect the other way counts as inactive or inconclusive.

SMILES | PTHR1 ag | TSHR antag | RXFP1 antagonist | NPSR antag | RXFP1 ag | TCR act
CC(=O)N1CCOc2ccc(S(=O)(=O)NCCc3ccc(Cl)cc3)cc21 | -19% | 40 | -68* | . | 0% | 9%
CCOC(=O)/C(=N\Nc1ccccc1)P(=O)(c1ccccc1)c1ccccc1 | -14% | 8 | -5 | 10µM* | -1% | 0%
CCOC(=O)c1sc(NC(=O)CSc2nc(C)cc(C)n2)c(C#N)c1C | i | -12 | -5 | -18%[46.1 µM] | 3% | 3%
Cc1c(Nc2cc(Cl)c3nonc3c2[N+](=O)[O-])c(=O)n(-c2ccccc2)n1C | -95% | -85* | ? | 6.3µM* | 8% | -12%
CCCOc1ccc(Cn2c(=O)sc3ccccc32)cc1 | i | . | -25 | . | -1% | .
CCOc1cc(-c2ccc(OC(=O)c3ccc(Cl)cc3)c(OC)c2)cc(=O)c2c(C)oc(C)c12 | -20% | . | -63* | . | 0% | .
COc1ccc(-c2onc(C)c2C)cc1S(=O)(=O)N(C)Cc1ccco1 | -86% | . | -25 | . | 5% | .
COc1cc(/C=N/NC(=O)c2ccncc2)ccc1OC(=O)c1cccc(Br)c1 | -21% | -6 | -72* | . | -2% | -5%
CCOc1ccc(C2CC(=O)Nc3c2c(=O)[nH]c2ncnn32)cc1 (centres undefined) | i | . | . | . | 18% | .
CC(=O)c1cccc(Nc2ncnc3c2cnn3C)c1 | 18% | . | 15 | . | 21% | .
CCCCC1=CC2=C(c3ccco3)C(=O)C(C)(OC(=O)c3ccc(OC)cc3)C(=O)C2=CN1CC(C)C (centres undefined) | -4% | 4 | . | 10µM* | 16µM* | -36%
OC(c1nc2ccccc2[nH]1)C(O)c1nc2ccccc2[nH]1 (centres undefined) | i | 10 | -8 | . | 0% | .
COc1ccc(CNC(=O)CCc2c(C)nn(-c3ccc(N4CCOCC4)nn3)c2C)cc1 | -14% | . | . | . | -2% | .
CCc1cc(=O)[nH]c(SCc2nc(-c3ccc(C(F)(F)F)cc3)no2)n1 | -15% | . | -7 | . | 3% | .
CCc1nc(N)nc(N)c1-c1ccc(N(C)Cc2ccccc2)c([N+](=O)[O-])c1 | -18% | . | -103* | . | . | 3%
CC(C)(C)c1ccc(/C([O-])=C(/C(=S)NCc2ccco2)[n+]2ccccc2)cc1 | . | 21 | . | ? | 25µM* | .
CSc1ccc(CCNC(=O)C2CCCN(S(=O)(=O)N(C)c3ccc(F)cc3)C2)cc1 (centres undefined) | -40% | . | -23 | . | 4% | .
CN(C(=O)c1ccc2c(c1)OCCO2)c1c(N)n(Cc2ccccc2)c(=O)[nH]c1=O | i | -2 | -8 | . | 1% | -2%
CC1=C(C(=O)OCC(Cl)(Cl)Cl)N2C(=O)C(NC(=O)Cc3ccccc3)C2SC1 (centres undefined) | -55% | -77* | ? | -2% | -1% | -4%
O=C(O)CCC(=O)N1CCN(S(=O)(=O)c2ccc3ccccc3c2)CC1 | -11% | 0 | -7 | . | 0% | -1%
O=C(C(=Cc1ccccc1)CN1CCCCC1)c1ccccc1 | -48% | . | -72* | . | . | 0%
O=C(Nc1ccc2nc(SCC(=O)N3CCCC3)sc2c1)c1cccc(F)c1 | -20% | . | -101* | . | 6% | .
Cc1ccc(NC(=O)CC(C)S(=O)(=O)c2ccc3c(c2)NC(=O)CO3)cc1Cl (centres undefined) | i | . | 1 | . | 2% | .
Cc1ccc(-c2nnc(Nc3ccc(O)cc3)c3ccccc23)cc1S(=O)(=O)NC(C)(C)CO | -46% | . | . | . | 3% | .
OC(CNC1Cc2ccccc2C1)COc1ccc(Cl)cc1 (centres undefined) | 4% | 6 | . | -18% | 1% | 14%
SMILES | PTHR1 ag | TSHR antag | RXFP1 antagonist | NPSR antag | RXFP1 ag | TCR act
Cc1ccc(CNC(=O)CSc2nnc3c(n2)[nH]c2ccccc23)cc1 | -5% | -82* | -15 | . | 1% | 9%
Cc1cccc(CS(=O)(=O)c2ncc(Cl)c(C(=O)NCc3ccccc3)n2)c1 | -54% | -45 | -62*! | . | -1% | 2%
CCCCCCCCNCCS(=O)(=O)NCc1ccccc1OC | i | . | . | . | . | 0%
Cc1ccc(C(=O)Nc2nc(-c3ccco3)c(-c3ccco3)s2)o1 | -17% | -19 | -81* | . | -3% | 10%
Cc1ccc(N2CCN(C(=O)C3CCN(S(=O)(=O)c4ccc5c(c4)oc(=O)n5C)CC3)CC2C)cc1 (centres undefined) | -9% | . | . | . | -2% | .
N#CC(C#N)=C1C=CC=CN1/C(=C\c1ccco1)C(=O)c1ccc(Br)cc1 | -13% | -91* | ? | ? | -1% | 2%[46.1 µM]
CC(OC(=O)c1ccc(O)cc1)C(=O)Nc1nc(-c2ccccc2)cs1 (centres undefined) | -43% | 9 | -85* | . | 0% | 13%
Cc1ccc2[nH]c3c(=S)nc[nH]c3c2c1 | i | 157 | 19 | -54% | 3.5µM* | -10%[46.1 µM]
O=C(CN1C(=O)/C(=C/c2ccccc2)SC1=S)NC1CCS(=O)(=O)C1 (centres undefined) | -8% | -8 | -61* | . | -2% | -2%
Cc1cccc(N(C(=O)Cn2nnc(-c3ccccc3F)n2)C(C(=O)NC(C)(C)C)c2ccncc2)c1 (centres undefined) | i | -14 | -8 | -15% | 1% | -1%
NC(=O)N[C@@H](CCC(=O)O)C(=O)O | . | . | 8 | . | . | .
OC1(c2ccc(Br)cc2)CN(c2ccccc2)C2=[N+]1CCS2 (centres undefined) | i | -6 | -11 | -35% | 4% | -1%
CCOc1ccc(S(=O)(=O)NCCc2csc3nc(-c4ccc(F)cc4)nn23)cc1 | -82% | . | -29 | . | 0% | .
O=C(c1cccc(Cl)c1)N1CCN(Cc2ccc3c(c2)OCO3)CC1 | i | -120* | 6 | . | 2% | 4%
COc1cccc(/C=N/Nc2nccnc2Cl)c1O | -17% | -10 | -70* | -3% | 0% | -2%
Cn1c2c(c(=O)n(C)c1=O)C(C(F)(F)F)(C(F)(F)F)N=C(CCC1CCCCC1)N2 | -43% | -4 | -65* | ? | 1% | 2%[46.1 µM]
CSc1ccc(CCNC(=O)CCc2nnc3ccc(NCCCN4CCCC4=O)nn23)cc1 | 11% | -7 | -70* | . | ? | -27%
